Our source for the growth values is PubChem BioAssay (NCI).

Compounds without any hit were thinned out: in the full panel of roughly 83,000, 20% have a hit.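 Values shown are percent growth following 48 h exposure of cells in 96-well plates to a single concentration of compound; below 10 was considered active.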 Values without a mark were called inactive. The source made the active and inactive calls.

What all share (assay): NCI-60 one-dose screen, 48 h (100 = growth as untreated, 0 = no growth, -100 = all killed)
Holding throughout (conditions): 10 µM unless noted

For test [1], the system named is SK-MEL-2 melanoma.
The test system of test [2] is EKVX NSCLC.
Test [3] deals with SN12C renal.
For test [4], the system named is UO-31 renal.
Test [5] deals with TK-10 renal.
Test [6] deals with ACHN renal.
In test [7] the test system is CAKI-1 renal.
In test [8] the test system is A498 renal.
Test [9] concerns CCRF-CEM leukemia.
Test [10] relates to MOLT-4 leukemia.
Test [11] deals with SR leukemia.
Test [12] deals with RPMI-8226 leukemia.
Test [13] has as its system OVCAR-8 ovarian.
Test [14] deals with OVCAR-5 ovarian.
The subject of test [15] is OVCAR-4 ovarian.
For test [16], the system named is SK-OV-3 ovarian.
The subject of test [17] is IGROV1 ovarian.
Test [18] has as its system OVCAR-3 ovarian.
Test [19] relates to HS 578T breast.
For test [20], the system named is NCI/ADR-RES ovarian.

With `COc1ccc(-c2nc3c(N)c(CO)cnc3s2)cc1`, the growth in test [1] was 105%; in test [2], 48.4%; in [3] it was 108%; in test [4], 84.6%; in test [5] it was 91.9%; in [6], 93.4%. Besides, the growth was 88.7% in test [7]; -19.1% (active) in test [8]; 103% in [9]; 91.1% in test [10]; 93.5% in test [11]; 92.9% in test [12]. For the same compound, the growth in test [13] is 103%; in test [14] it was 80.4%; in test [15], 101%; in test [16], 99.9%; in test [17], 84.7%; in test [18], 89.4%. Besides, the growth in [19] is 92.8%; in [20], 86.7%.

As to `Cc1nc2c(=O)nc3s/c(=C\c4ccco4)c(=O)n3c2nc1C`, the growth in test [1] is 109%; in [2] it was 91.8%; in test [3] it was 97.8%; in test [4] it was 73.1%; in [5], 92.9%; in [6] it was 99.2%. In addition, the growth was 88.4% in test [7]; 50.9% in test [8]; 108% in test [9]; 106% in test [10]; 94.2% in test [11]; 116% in test [12]. Besides, the growth in test [13] is 96.1%; in test [14] it was 101%; in test [15], 101%; in [16], 102%; in [17], 93.4%; in test [18], 105%. The results for the growth in [19] and in test [20] were -95.1% (active) and 93.5%, respectively.

In the case of `COc1cc(-c2nc3c(ncc4ccc(=O)n(-c5ccccc5)c43)s2)cc(OC)c1OC`, the growth in test [1] was 88.4%; in test [2], 53.3%; in test [3], 73.9%; in [4], 24.9%; in test [5], 54%; in test [6] it was 79%. Moreover, the growth in [7] is 67.4%; in test [8] it was 6.71% (active); in [9], 74.1%; in [10] it was 69.5%; in [11], 74.5%; in test [12], 52.9%. The growth in test [13] is 88.3%; in test [14], 73.5%; in test [15] it was 72.8%; in test [16] it was 80%; in test [17] it was 53.5%; in test [18], 79.7%. The growth in test [19] is 52.6%; in [20], 73.1%.

Take `CCOC(=O)c1c(C)nc2c(c1N)/C(=C/c1ccc(OC)cc1)C(=O)N2Cc1ccccc1`: the growth in test [1] was 64.6%; in [2], 75.6%; in test [3], 57.4%; in [4] it was 56.6%; in [5], 97.2%; in test [6], 71.1%. Besides, the growth was 78.6% in [7]; 74.4% in test [8]; 48.9% in [9]; 15.9% in test [10]; 22.1% in test [11]; 5.58% (active) in test [12]. Further, the growth was 50.4% in test [13]; 126% in test [14]; 51.5% in test [15]; 90.5% in test [16]; 73.3% in test [17]; 41.7% in test [18]. The results for the growth in [19] and in [20] were 69.5% and 52.4%, respectively.

As to `CN1CCN(Cc2ccc(NC(=O)c3cncc(C#Cc4cnc(N)c5ncccc45)c3)cc2C(F)(F)F)CC1`, the growth in test [1] was -77.3% (active); in test [2] it was 33.3%; in [3], -33.2% (active); in test [4], -92.3% (active); in [5] it was -63.8% (active); in test [6], -75.6% (active). Further, the growth in [7] is -23.9% (active); in test [8], -27% (active); in [9] it was 19.3%; in test [10], 14.5%; in test [11], 12.4%; in [12], 19.5%. In addition, the growth is -29% (active) in test [13]; -26.5% (active) in test [14]; -21.9% (active) in [15]; 2.59% (active) in [16]; -50.8% (active) in test [17]; 15.3% in [18]. Besides, the results for the growth in [19] and in [20] were -30.3% (active) and -55.3% (active), respectively.

As for `CCCCCN(CCCCC)CC(O)c1cc(C)c2ccc3cc(C(C)C)ccc3c2c1` (stereo not given), the growth in test [1] was 82.6%; in test [2] it was 63.2%; in test [3], -52.9% (active); in test [4], 51.8%; in test [5] it was 75.5%; in [6], -77.8% (active). Also, the growth in [7] was 57.7%; in test [8], 19.5%; in test [9] it was -7.34% (active); in test [10] it was -21.5% (active); in [11] it was -12.9% (active); in [12], -18.6% (active). Moreover, the growth is -35.9% (active) in test [13]; -28.2% (active) in test [14]; 19.4% in test [15]; 85.6% in test [16]; -12.8% (active) in test [17]; -47.7% (active) in [18]. Further, the results for the growth in test [19] and in test [20] were -24% (active) and -54.6% (active), respectively.

In the case of `CCc1n(Cc2ccc3ccccc3n2)cc[n+]1Cc1ccc2ccccc2n1`, the growth in test [1] is -27.3% (active); in test [2] it was 31.9%; in test [3], 10.7%; in [4], 89.5%; in test [5], 41.9%; in test [6] it was 93.3%. The growth in [7] was 98%; in test [8], 84.9%; in test [9], 28.1%; in [10], 28.6%; in test [11], 30.2%; in test [12] it was -1.65% (active). The growth in [13] was 27.1%; in [14], 43.2%; in [15], 14.5%; in [16] it was 33.4%; in test [17] it was 30%; in [18], 14.2%. Also, the growth is 44.8% in test [19] and 104% in test [20].

Consider `CCN(CC)CCCOc1ccc2ncnc(Nc3ccc(Oc4cccc(C(F)(F)F)c4)c(Cl)c3)c2c1`, for which the growth was -14.7% (active) in test [1]; 23.4% in test [2]; 47.1% in test [3]; 0.274% (active) in test [4]; 25.7% in test [5]; -13.4% (active) in [6]. Besides, the growth in [7] was -24.4% (active); in test [8], 21.3%; in [9] it was 1.81% (active); in test [10], 0.414% (active); in [11], -3.44% (active); in test [12], -29.8% (active). Also, the growth is 16.9% in test [13]; 5.73% (active) in [14]; 7.23% (active) in [15]; 13.4% in test [16]; -52.6% (active) in test [17]; -34.8% (active) in [18]. Further, the growth was -32.8% (active) in test [19] and 2.21% (active) in test [20].

As to `COc1ccc(/C(C)=C(/c2ccc(OCCCN(C)C)cc2)c2ccc(OC(=O)c3ccccc3)cc2)cc1`, the growth was 90.9% in test [1]; 74.5% in test [2]; 79.1% in test [3]; 45.1% in test [4]; 87.8% in [5]; 111% in test [6]. Besides, the growth in test [7] is 89.7%; in test [8], 91.5%; in [9], 64.3%; in [10], 54.2%; in test [11], 9.15% (active); in test [12], 62.6%. For the same compound, the growth in test [13] is 91.6%; in test [14] it was 88.1%; in test [15], 99.8%; in test [16], 90.8%; in test [17], 93.6%; in test [18], 69.5%. Also, the growth was 55.4% in test [19] and 86.4% in test [20].

For `Cc1ccc(N2C(=O)CCC2=O)cc1`, the growth in test [1] was 84.8%; in [2] it was 95.1%; in test [3], 95.3%; in [4] it was 97.9%; in [5] it was 89.9%; in [6] it was 103%. Also, the growth in test [7] was 96.9%; in [8] it was 82.3%; in test [9] it was 108%; in [10], 101%; in test [11], 104%; in test [12], 103%. For the same compound, the growth in test [13] was 108%; in test [14], 96.3%; in test [15] it was 103%; in test [16], 99.7%; in test [17], 113%; in test [18], 102%. Besides, the growth in test [19] is 99.4%; in test [20] it was 98.5%.

Turning to `COc1ccc(C(=O)/C=C/c2ccc(N3CCCCC3)cc2)cc1OC`, the growth in [1] is 103%; in [2] it was 92.8%; in test [3], 90.5%; in test [4] it was 73.4%; in [5], 110%; in test [6], 100%. The growth in test [7] was 90.4%; in test [8] it was 87.2%; in test [9], 81.5%; in test [10] it was 88.7%; in test [11], 73.3%; in test [12], 72.9%. The growth is 92.8% in test [13]; 99.8% in [14]; 65.3% in test [15]; 107% in [16]; 95.4% in test [17]; 104% in [18]. Besides, the values for the growth in test [19] and in test [20] were 103% and 92.8%, respectively.

In the case of `NC1(CO)COC(c2ccccc2)OC1` (stereo not given), the growth in test [1] was 102%; in test [2], 118%; in [3], 104%; in test [4], 87.6%; in test [5] it was 96.5%; in test [6], 96.3%. Moreover, the growth was 103% in [7]; 107% in [8]; 99.4% in test [9]; 89% in [10]; 83.5% in test [11]; 108% in [12]. Besides, the growth was 103% in test [13]; 94.9% in test [14]; 130% in test [15]; 101% in test [16]; 104% in test [17]; 126% in test [18]. In addition, the growth in test [19] is 106%; in [20], 113%.

For the compound `CCO/C=N/C1=C(C#N)C(c2ccc(F)cc2)c2sc3c(F)cccc3c2O1` (stereo not given), the growth was 2.27% (active) in test [1]; 66.5% in test [2]; 49.7% in test [3]; 54.2% in test [4]; 64.4% in [5]; 54% in test [6]. Besides, the growth in [7] is 25.2%; in [8] it was 40.8%; in [9], 22.9%; in test [10] it was 51.5%; in test [11], 31.8%; in test [12], 41.9%. Besides, the growth in [13] was 51.5%; in test [14], 83.4%; in test [15], 67.8%; in test [16], 46.9%; in [17] it was 50.3%; in test [18] it was 8.43% (active). The growth in test [19] is 24.4%; in test [20], 25.6%.

As for `C#COc1cccc(Nc2ncnc3cc(NC(=O)[C@@H](C)Cl)ccc23)c1`, the growth in [1] was 27.4% [6.25 µM]; in [2], 36.7% [6.25 µM]; in test [3] it was 22% [6.25 µM]; in test [4], 29.2% [6.25 µM]; in test [5], 10.6% [6.25 µM]; in test [6], 20.8% [6.25 µM]. Also, the growth in test [7] is 19.4% [6.25 µM]; in test [8], 11.8% [6.25 µM]; in test [9], 3.09% [6.25 µM] (active); in test [10], 11.4% [6.25 µM]; in test [11], 1.44% [6.25 µM] (active); in test [12], -6.79% [6.25 µM] (active). Moreover, the growth in test [13] was 11.9% [6.25 µM]; in test [14], 25% [6.25 µM]; in [15], 52.8% [6.25 µM]; in test [16] it was -5.9% [6.25 µM] (active); in [17] it was 8.48% [6.25 µM] (active); in test [18] it was -6.96% [6.25 µM] (active). In addition, the growth in test [19] was 17.4% [6.25 µM]; in test [20], 6.35% [6.25 µM] (active).
